# Measurements: PubChem BioAssay (EPA / NIEHS)
# Inconclusive results are not listed. The source made the active and inactive calls. Rule for the calls: active = hit-call score of the fitted dose curve at least 0.9, where 1 is the maximum; inconclusive = response in the unintended direction; inactive = score below 0.9.
# Experiment: CCTE_Deisenroth_AIME_384WELL_CTox_Inactive: Cytotoxicity Assessment (CTOX) in CCTE's 384-well Estrogen Receptor Transactivation Assay without AIME metabolic competence (metabolism negative), Deisenroth Lab (AID 2284039);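 note: cell viability via live-cell protease substrate cleaved to fluorescent probe; cells exposed 24 h to medium preincubated 2 h with alginate-water beads without S9; loss of fluorescence signal means loss of viability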
# Description: CCTE_Deisenroth_AIME_384WELL (AIME metabolism assay) is a cell-based, single-readout assay that uses VM7Luc4E2, a human mammary gland/breast cell line, with measurements taken at 24 hour after chemical dosing in a 384-well plate.CCTE_Deisenroth_AIME_384WELL_CTox_Inactive is one of four assay components measured or calculated from the CCTE_Deisenroth_AIME_384WELL assay. It is designed to make measurements of a protease substrate, a type of viability indicator, as detected with substrate cleavage to a fluorescent probe in living cells.CCTE_Deisenroth_AIME_384WELL_CTox_Inactive is a component of the CCTE_Deisenroth_AIME_384WELL assay that measures the effect of retroftting the VM7Luc ERTA assay with the Alginate Immobolization of Metabolic Enzymes (AIME) metabolism method. AIME is optimized to impart phase I hepatic metabolism using phenobarbital/beta-naphthoflavone induced hepatic S9 from male Sprague Dawley rats. Parent chemicals are incubated for 2 hours in the AIME assay prior to transfer to the VM7Luc ERTA assay plate. […] This endpoint evaluates cytotoxicity in metabolism negative mode. Using a type of flourescent probe in VM7Luc cells, loss-of-signal activity can be used to understand loss of viability. This assay endpoint, CCTE_Deisenroth_AIME_384WELL_CTox_Inactive, was analyzed with bidirectional fitting in the ERTA assay.
# The AIME procedure consists of a preparative "pre-stamping" step using a barium chloride/poly-L-lysine (PLL) solution followed by "stamping" the lid in alginate-hepatic S9 (metabolism positive) or alginate-water (metabolism negative) to form microspheres. Once stamping is completed, the AIME lids are placed in duplicate microplates (metabolism positive or negative) containing chemical solutions and incubated for two hours to facilitate metabolic reactions. The conditioned medium, containing parent chemical or metabolites, is then transferred to the cell-based VM7Luc Estrogen Receptor Transactivation Assay (ERTA) for 24 hours. A typical experimental design tests a 10-point concentration series (0.002 - 200 uM) for 8 compounds (96-well format)1 or 32 compounds (384-well format)2 in single technical replicate. AIME assay controls include trans-stilbene (bioactivated control) and ethylparaben (bioinactivated control). ERTA assay plate controls include 17-beta estradiol (positive control) and DMSO (solvent control). Experiments typically comprise a minimum of four experimental replicates (n=4).
Compound,AC50,outcome
c1ccc2c(c1)-c1cccc3c1c-2cc1ccccc13,19.8 µM (active),–
COc1cc2c(c(OC)c1OC)-c1ccc(OC)c(=O)cc1[C@@H](NC(C)=O)CC2,19.8 µM (active),–
OCc1ccccc1,–,inactive
C=CCc1cc(S(=O)(=O)c2ccc(O)c(CC=C)c2)ccc1O,–,inactive
CCc1ccc(O)c(C(C)(C)C)c1,–,inactive
CCOC(N)=O,–,inactive
CCN(CC)C(=S)SSC(=S)N(CC)CC,–,inactive
OCC(CO)(CO)CO,–,inactive
CCCCCOC(C)=O,–,inactive
CCCCOC(=O)c1ccccc1,–,inactive
COS(C)(=O)=O,–,inactive
CCc1cccc(CC)c1N,160 µM (active),–
C[C@@H](Oc1ccc(CNC(=O)c2cccnc2Oc2ccc3c(c2)OCO3)c(F)c1)C(=O)O,–,inactive
CCCc1ccccc1,–,inactive
NC(=O)NN=Cc1ccc([N+](=O)[O-])o1,108 µM (active),–
CC(C)CC(C)O (centres undefined),–,inactive
CC(=O)c1ccccc1,–,inactive
O=C1CN(N=Cc2ccc([N+](=O)[O-])o2)C(=O)N1,31.2 µM (active),–
OCCOCCOCCO,–,inactive
